The record followed here is PubChem BioAssay (NCI).

Common to all, as to assay: NCI-60 one-dose screen, 48 h (100 = growth as untreated, 0 = no growth, -100 = all killed)
Details in all cases: 10 µM

In test [1] the test system is NCI-H23 lung.
For test [2], the system named is NCI-H226 lung.
Test [3] has as its system NCI-H322M lung.
Test [4] deals with HOP-62 NSCLC.
The subject of test [5] is NCI-H460 lung.
Test [6] concerns HOP-92 NSCLC.
For test [7], the system named is NCI-H522 lung.
Test [8] deals with A549/ATCC NSCLC.
Test [9] relates to 786-0 renal.
Test [10] has as its system COLO 205 colon.
The subject of test [11] is DU-145 prostate.
Test [12] deals with K-562 leukemia.
Test [13] deals with MALME-3M melanoma.
For test [14], the system named is MDA-MB-231 breast.
The subject of test [15] is SF-268 CNS.
Test [16] concerns SF-295 CNS.
The test system of test [17] is SF-539 CNS.
In test [18] the test system is UACC-257 melanoma.
The test system of test [19] is M14 melanoma.

The panel holds about 83,000 compounds, 20% with a hit somewhere; the sample as a whole holds those more often.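 Single-concentration screen, 48 h exposure, 96-well plates. Endpoint: percent growth. Below 10 = active.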 Unmarked numbers belong to inactive results. The source made the active and inactive calls.

In the case of `N#Cc1ccc(-c2nn(-c3ccc(C(=O)O)cc3)cc2CNc2cc(Cl)cc(Cl)c2)cc1`, the growth was 18.7% in test [1]; 47.2% in test [2]; 58% in test [3]; 41.8% in [4]; 32.3% in test [5]; 46.8% in test [6]. Further, the growth is 73.1% in test [7]; 53.7% in [8]; 36% in test [9]; 109% in test [10]; 65.4% in [11]; 43.7% in [12]. For the same compound, the growth in test [13] was 80.1%; in test [14] it was 80.2%; in test [15], 53.3%; in test [16], 38.4%; in [17], 30.6%; in [18] it was 60.2%. The growth in test [19] is 34.5%.

`Clc1ccc2c(N/N=C/c3c[nH]c4ccc(Br)cc34)ccnc2c1`: the growth was -85.4% (active) in test [1]; -64.4% (active) in test [2]; -96.9% (active) in test [3]; -59.1% (active) in test [4]; 9.83% (active) in test [5]; -69.1% (active) in test [6]. The growth in test [7] is -66.9% (active); in test [8], 1.71% (active); in test [9], -54.7% (active); in test [10], -44% (active); in [11] it was -79.3% (active); in [12], -25.5% (active). The growth in test [13] was -83% (active); in test [14] it was -90.4% (active); in test [15], -35.7% (active); in test [16], -99.4% (active); in [17] it was -87.6% (active); in [18], -83.8% (active). In addition, the growth in test [19] is -46.3% (active).

For `COc1ccc(-c2ccc(SCC(=O)Nc3ccc(C#N)cc3)nn2)cc1`, the growth in test [1] is 79.7%; in [2], 66.9%; in test [3], 88.4%; in test [4] it was 64.8%; in test [5] it was 96.4%; in [6] it was 86.9%. For the same compound, the growth in test [7] was 87.3%; in test [8] it was 96.3%; in test [9], 86.4%; in test [10], 127%; in test [11], 105%; in test [12], 90%. Further, the growth in test [13] is 78.6%; in test [14] it was 85.4%; in [15], 99.1%; in test [16], 81.3%; in test [17] it was 71%; in test [18], 98.9%.

`CN(C)c1nc(NCCNS(=O)(=O)c2ccc(C(=O)/C=C/c3ccccc3)cc2)nc(Nc2ccc(F)cc2)n1`: the growth was 28.8% in test [1]; 27.8% in test [2]; 44.1% in test [3]; 61.1% in [4]; 14.9% in test [5]; -12.1% (active) in test [6]. Further, the growth in [7] was 61.6%; in test [8], 45.4%; in test [9] it was -20.6% (active); in [10], 54%; in [11] it was 26.3%; in [12], 10.8%. The growth in test [13] is 36.5%; in test [14], 17.7%; in test [15], 32.4%; in test [16], 23.1%; in test [17], 26.7%; in test [18] it was 54.8%. Besides, the growth in test [19] is 5.05% (active).

As for `O=C(CSc1nnc(-c2ccc3nc(-c4ccc(Cl)cc4)[nH]c3c2)o1)Nc1ccc(Cl)cc1`, the growth in test [1] is -73.9% (active); in test [2], -68.8% (active); in test [3], -66.5% (active); in test [4], -56.4% (active); in test [5], -51.3% (active); in [6], -6.37% (active). In addition, the growth was -45.1% (active) in test [7]; -58.4% (active) in [8]; -76.8% (active) in [9]; 7.13% (active) in test [10]; 2.3% (active) in [11]; 5.7% (active) in test [12]. Moreover, the growth was -78.6% (active) in test [13]; -87.1% (active) in test [14]; -6.48% (active) in test [15]; -99.4% (active) in test [16]; -100% (active) in test [17]; -32.6% (active) in test [18]. Moreover, the growth in test [19] was -50.6% (active).

As to `CN1CCN(Cc2ccc(NC(=O)c3cncc(C#Cc4cnc5ccc(N[C@H]6CCOC6)nn45)c3)cc2C(F)(F)F)CC1`, the growth in test [1] is -80.4% (active); in [2], -89.1% (active); in [3] it was -95.3% (active); in test [4] it was -80% (active); in [5], -76.1% (active); in test [6], -79.4% (active). In addition, the growth in [7] is -69.1% (active); in [8], -59.9% (active); in [9] it was -75.6% (active); in [10], -79.6% (active); in test [11], -99.9% (active); in test [12] it was 0.651% (active). Further, the growth in test [13] is -97.3% (active); in [14], -92.4% (active); in test [15] it was -74.5% (active); in [16], -98.4% (active); in test [17] it was -99.7% (active); in test [18], -84.1% (active). The growth in test [19] is -82% (active).

As to `CCOC(=O)C1=C(N)N(c2ccccc2)C2=C(C(=O)CC(C)(C)C2)C1c1ccc(Cl)cc1` (stereo unspecified), the growth in test [1] was 48.9%; in test [2], 70.4%; in test [3], 64.9%; in [4], 80.7%; in test [5], 13%; in test [6] it was 69.5%. In addition, the growth in test [7] is 38.4%; in test [8], 33.9%; in [9] it was 67.3%; in [10], -17.7% (active); in test [11] it was 58.3%; in [12] it was 18.3%. Also, the growth is 15.9% in test [13]; 53% in test [14]; 58% in test [15]; 21.3% in test [16]; 36.2% in test [17]; 28% in [18]. For the same compound, the growth in test [19] is 28.2%.

Regarding `Cn1c(O)c(N=Nc2nc(-c3cc4ccccc4oc3=O)cs2)c2cc(Br)ccc21`, the growth in test [1] was 51.2%; in [2] it was 52%; in test [3], 84.4%; in test [4] it was 12.1%; in test [5], 92%; in test [6], -14.7% (active). In addition, the growth in test [7] is 57.9%; in test [8] it was 97.8%; in test [9] it was -12% (active); in [10], 136%; in test [11], 101%; in [12], 100%. In addition, the growth was 49.8% in test [13]; 41.4% in test [14]; 47.2% in test [15]; 14.3% in [16]; -6.85% (active) in [17]; 100% in test [18]. Moreover, the growth in test [19] was 88.7%.
